# High-throughput results deposited in PubChem by National Center for Advancing Translational Sciences (NCATS).
# Sm TGR block = blocks Schistosoma mansoni thioredoxin glutathione reductase | Potency, µM (doses to about 114 µM), for the others: at the top dose activity change, negative = inhibition, most hits filed as inhibitors | AID 485364 | Q962Y6 | purified TGR, DTNB reduction, TNB absorbance 405 nm | 3% of 360,000 active; further: potency means the concentration at half of the fitted maximal effect; on the % scale 0 is the no-effect control and ±100 the full control effect; nearly all actives have a fitted effect of over 60% in size
#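 First, TGR (20 nM dispensed) and NADPH were mixed with compound. Second, a 15 min room-temperature incubation followed. Third, further NADPH and then DTNB were added to start the reaction. Finally, TNB absorbance was monitored kinetically.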
# CHX counter = counter-screen for Shiga toxin inhibitors: cycloheximide protein synthesis inhibition | cell reporter, cycloheximide protein synthesis inhibition counterscreen | max response, % | 12% of 300,000 active | AID 2314; in the data active means max response mostly above about 13%, no sharp cut-off; inactive means mostly below about 14%; further: read at 38.3 µM for the half of the compounds with a filed dose; 0% is about no effect
# Shiga inhibitor = Shiga toxin inhibition. Vero cells, Shiga toxin protein synthesis inhibition reporter. inhibition, % at 38.7 µM. 9.2% of 290,000 active; in the data active means inhibition mostly above about 28%, no sharp cut-off; inactive means mostly below about 43%; further: 0% is about no effect
# LmPK inhibitor = blocks Leishmania mexicana pyruvate kinase activity | Q27686 | purified LmPK, Kinase-Glo ATP luminescence, 1 h | Potency, µM (series often up to 57.5 µM), for the others: at the highest dose activity change, negative = inhibition, hits mostly inhibitors | 0.37% of 290,000 active | AID 1721; further: potency means the concentration at half of the fitted maximal effect; on the % scale 0 is the no-effect control and ±100 the full control effect
#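 Purified LmPK (0.1 nM) with 0.5 mM PEP and 0.1 mM ADP in imidazole buffer pH 7.2 with MgCl2/KCl, 1 h at room temperature. ATP formed was read by luciferase luminescence and normalized to no-enzyme and uninhibited controls.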
# FBPA Giardia inh = Giardia lamblia aldolase inhibition; A8B2U2; Potency, µM (titrated, usually from 59.6 µM), for inactives: at the highest dose activity, negative = inhibition, hits mostly inhibitors; purified Giardia FBPA; 0.71% of 290,000 active; further: potency means the concentration at half of the fitted maximal effect; on the % scale 0 is the no-effect control and ±100 the full control effect; nearly all actives have a fitted effect of over 55% in size
# Target sequence (A8B2U2 whole entry, looked up): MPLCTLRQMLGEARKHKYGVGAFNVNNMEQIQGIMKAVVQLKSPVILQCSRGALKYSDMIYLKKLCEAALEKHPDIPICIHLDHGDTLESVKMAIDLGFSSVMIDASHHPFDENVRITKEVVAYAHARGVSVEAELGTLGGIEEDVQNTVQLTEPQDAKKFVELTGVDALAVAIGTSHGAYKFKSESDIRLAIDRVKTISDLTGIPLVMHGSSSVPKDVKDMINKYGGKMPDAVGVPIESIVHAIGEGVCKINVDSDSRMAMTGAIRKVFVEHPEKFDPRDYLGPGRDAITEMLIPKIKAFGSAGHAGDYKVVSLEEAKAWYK
#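 40 nM FBPA preincubated 10 min at RT with compound (up to 57.5 uM final), then substrate plus GAPDH/TPI/NAD/arsenate coupling and diaphorase/resazurin added. Fluorescence read after 20 min at RT, 525/598 nm.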
# TbPYK inhibitor = blocks Trypanosoma brucei pyruvate kinase; Q57TT1; TbPYK enzyme, Kinase-Glo Plus ATP luminescence, 45 min; Potency, µM (series often up to 76.8 µM), for the others: at the highest dose activity, negative = inhibition, usual class: inhibitors; 0.12% of 410,000 active; further: potency means the concentration at half of the fitted maximal effect; on the % scale 0 is the no-effect control and ±100 the full control effect; nearly all actives have a fitted effect of over 50% in size
#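 Enzyme and substrate buffer are dispensed first and compound is pin-transferred. ADP at 130 uM final then starts the reaction, which runs 45 min at room temperature. Detection reagent is added for 10 min before luminescence is imaged.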
# Starred values were filed as active, the others as inactive; ? = inconclusive; · = no result given; [ ] = remark or other dose. The entries come from a sample that favours hits as a whole. Unless noted, the call rests on the fitted dose curve; in most records, active means well fitted curve in the direction sought with a large enough effect; inconclusive means small, poorly fitted or top-dose-only effect, or another doubt; inactive means no such curve, though single readings can be large; an effect the other way counts as inactive or inconclusive.
SMILES,Sm TGR block,CHX counter,Shiga inhibitor,LmPK inhibitor,FBPA Giardia inh,TbPYK inhibitor
CCc1nc(-c2ccc(C)nc2OC)no1,-2%,8,-1,-2%,5%,-18%
CC(C)CN1CCC2(CC1)CCN(S(=O)(=O)c1ccccc1)CC2,·,·,·,·,7%,-9%
O=C(Nc1ccc(Cl)cc1)N1CCN(c2ccccc2)CC1,-3%,20*,24,2%,-1%,-3%
CC1CCCCN1S(=O)(=O)c1cc2c(=O)nc3ccccn3c2cc1Cl (centres undefined),9%,·,·,·,·,-9%
Cc1cc2c(cc1S(=O)(=O)Nc1cccc(Cl)c1C)n(C)c(=O)c(=O)n2C,4%,·,·,·,·,-2%
CCCS(=O)(=O)c1ncc(Cl)c(C(=O)N2CCN(c3ccc(OC)cc3)CC2)n1,11µM*,·,·,·,·,4%
CCOc1ccc(NC(=O)c2cc(S(=O)(=O)N3CCc4ccccc43)ccc2F)cc1,0%,·,·,·,·,-5%
Cc1nc2cc(Oc3nc(NCCN(C)C)nc4ccsc34)ccc2s1,·,·,·,·,·,-6%
O=C(C[n+]1cccc(Br)c1)c1ccccc1,-4%,-8,-5,1%,-1%,0%
O=[N+]([O-])c1cc([N+](=O)[O-])c2nonc2c1Nc1ccccc1O,50µM*,16*,73*,7%,-8%,-1%
C=C1C[C@@H]2[C@H]3CCC4=CC(=O)C=C[C@]4(C)[C@@]3(F)[C@@H](O)C[C@]2(C)[C@]1(O)C(=O)COC(C)=O,·,·,·,·,·,2%
COc1ccc(Cl)cc1C(=O)NCC(c1ccc(N(C)C)cc1)N1CCOCC1 (centres undefined),-1%,·,·,·,·,-1%
O=C(Nc1ccc(Cl)cn1)c1ccccc1[N+](=O)[O-],-3%,18*,45,0%[11.5 µM],0%,-9%
CC1OC(OC2C(CO)OC(OC3C(CO)OC(O)C(O)C3O)C(O)C2O)C(O)C(O)C1NC1C=C(CO)C(O)C(O)C1O (centres undefined),·,-5,-4,·,6%,·
CCN1c2ccccc2-c2nc(SCC(=O)Nc3c(C)cc(C)cc3C)ncc2S1(=O)=O,7%,·,·,·,·,1%
COc1ccc(-c2noc(CNS(=O)(=O)c3ccccc3)n2)cc1,-23%,17*,41,-1%,9%,1%
CCN(CC)c1ccc(/C=N/NC(=O)Nc2ccccc2)cc1,10%,35*,71*,4%,-11%,0%
COCCNC(=O)C(=O)Nc1c2c(nn1-c1ccccc1)CS(=O)(=O)C2,2%,·,·,·,·,1%
ON/C=N/C(=S)Nc1ncc(C(F)(F)F)cc1Cl,17%,13,36,1%,-7%,2%
Cn1c(CN2CCN(C(=O)c3ccccc3)CC2)nc2cc([N+](=O)[O-])ccc21,2%,19*,46*,1%,-3%,2%
COc1ccccc1C(=O)OCc1nc(N)nc(Nc2ccccc2C)n1,-3%,36*,43,1%,0%,-6%
CC(C)COc1ccc(C(=O)NC(=S)Nc2ccc(CN3CCOCC3)cc2)cc1,-2%,-2,-13,0%,0%,1%
Nc1cc(N)cc(-c2nc3ccccc3[nH]2)c1,1%,23*,13,-1%,-2%,10%
C/C(=N\NC(=O)c1ccco1)c1cc2ccccc2o1,-9%,58*,95*,3%,2%,-10%
O=C1CS/C(=C/C(=O)c2cccc(Cl)c2)N1,2%,27*,56,-9%,5%,-1%
SMILES,Sm TGR block,CHX counter,Shiga inhibitor,LmPK inhibitor,FBPA Giardia inh,TbPYK inhibitor
Brc1ccc(-c2nn3c(-c4ccco4)nnc3s2)o1,8.9µM*,1,20,4%,-6%,-24%
Nn1c(SCc2ccccc2)nnc1-c1ccco1,-24%,9.3*,2,2%,15%,4%
COc1ccc(/[N+]([O-])=C/c2ccoc2)cc1,5µM*,·,·,·,·,-22%
COc1ccc(CN2C(=O)/C(=C/c3ccc(-c4ccc(Cl)c(C(=O)O)c4)o3)SC2=S)cc1,?,16,18,19%,0%,·
Cc1noc(C)c1-c1cncnc1NCc1cccnc1,·,·,·,·,0%,·
COc1cccc(CN(C)CC(=O)Nc2ccccc2C(C)C)c1,8%,-3,-3,1%,?,-13%
CN1C(=O)C(CC(=O)NCCc2ccccc2)N(NC(=O)c2ccc(Cl)cc2)C1=S (centres undefined),13%,-1,7,0%,-5%,-3%
CCOC(=O)c1cc(-c2ccc(OC)cc2)n(CCC(=O)NCc2ccccc2OC)c1C,-6%,·,·,·,·,-3%
COc1ccc(OC)c(C2Nc3c(Cl)ccc(C(=O)O)c3C3C=CCC32)c1 (centres undefined),1.6µM*,-2,-7,22%,?,-22%
COc1ccc(-c2nnc(N)s2)cc1OC,·,·,·,·,·,-3%
CCC(=O)Nc1ccc2nc(SCCOc3ccc(C)cc3OC)sc2c1,0%,·,·,·,·,2%
Oc1[nH]c2ccccc2c1N=Nc1ccc(F)cc1,2%,21*,66*,-12%,0%,-6%
N/C(=N\OC(=O)Cc1ccccc1)c1ccc([N+](=O)[O-])cc1,-4%,30*,42*,2%,0%,-20%
CCNC(=S)NNC(=O)c1csc(C)c1,0%,6,5,-1%,4%,-4%
O=C(O)Cn1c(SCc2ccccc2)nc2ccccc21,-1%,-1,-12,-3%,2%,-12%
Cc1ccc(NC(=O)Cn2c(=O)n(Cc3ccco3)c(=O)c3oc4ccccc4c32)cc1C,-3%,·,·,·,·,-4%
CN(C)c1ccc(-c2nc3ccccc3n2C)cc1,?,24*,15,13µM*,-12%,?
Cc1ccn2cc(-c3ccc(Br)cc3)nc2c1,-1%,38*,22*,?,-24%,-13%
CCOc1ccc(-c2cc(NC(=O)c3c(F)cccc3F)c(C(=O)O)s2)cc1,-24%,11,40*,-2%,0%,1%
O=C(Nc1ccc2nc(SCC(=O)N3CCCC3)sc2c1)c1cccc(F)c1,-3%,·,·,·,·,0%
Cc1nc2c(nc1C)C(=O)c1ccccc1C2=O,·,·,·,·,·,-4%
O=C(/C=C/c1ccccc1[N+](=O)[O-])N1CCCCC1,-7%,20,66*,2%[11.5 µM],-11%,-14%
COc1ccc2nc(NC(=O)c3ccccc3-c3ccccc3C(=O)O)sc2c1,2%[57.1 µM],11,13,-4%,22%,1%
CCOC(=O)Nc1ccc2c(COC(=O)c3ccccc3O)cc(=O)oc2c1,1%,27*,76*,8%,8%,0%
